The whole screen tested about 5,500 compounds, of which about 2,000 (36%) were called active. Another 18% or so got no clear call; they are omitted. Rule as the data show it: active = normalized growth mostly below about 0.91 (no sharp cut-off); inconclusive = no clear call, values can overlap the other calls; inactive = mostly above about 0.92. The list shows a part of the results.
Experiment: chemical genetic growth profiling, strain panel (AID 1159580);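 also: tested at 20 µM; growth read once vehicle control cultures reached saturation at 30 °C; 1 = growth at the plate median or of vehicle wells; lower values mean less growth of the strain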
Settings: growth OD

Measured: normalized growth

CC(=O)OCC1=C(C(=O)O)N2C(=O)[C@@H](NC(=O)CCCC(N)C(=O)O)C2SC1 (some centres not stated)
inactive: S. cerevisiae deletion strains, locus YJR075W, strain HOC1, stronger effect = lower value 1.05 | S. cerevisiae deletion strains, locus YKL009W, strain mrt4, stronger effect = lower value 0.996 | S. cerevisiae deletion strains, locus YKL068W, stronger effect = lower value 1 | S. cerevisiae deletion strains, locus YKL085W, strain MDH1 (second series), stronger effect = lower value 0.995 | S. cerevisiae deletion strains, locus YKL085W, strain MDH1, stronger effect = lower value 0.995 | S. cerevisiae deletion strains, locus YKL160W, strain elf1, stronger effect = lower value 0.998 | S. cerevisiae deletion strains, locus YKL190W, strain CNB1, stronger effect = lower value 1.01 | S. cerevisiae deletion strains, locus YKR001C, strain vps1, stronger effect = lower value 1.03 | S. cerevisiae deletion strains, locus YKR026C, strain gcn3, stronger effect = lower value 0.969 | S. cerevisiae deletion strains, locus YKR091W, strain srl3, stronger effect = lower value 0.999 | S. cerevisiae deletion strains, locus YLL001W, strain dnm1, stronger effect = lower value 0.973 | S. cerevisiae deletion strains, locus YLL026W, stronger effect = lower value 0.996 | S. cerevisiae deletion strains, locus YLL041C, strain sdh2, stronger effect = lower value 0.993 | S. cerevisiae deletion strains, locus YLR027C, strain aat2, stronger effect = lower value 0.998 | S. cerevisiae deletion strains, locus YLR039C, strain RIC1, stronger effect = lower value 1.02 | S. cerevisiae deletion strains, locus YLR058C, strain SHM2, stronger effect = lower value 1.02 | S. cerevisiae deletion strains, locus YLR102C, strain apc9, stronger effect = lower value 0.997 | S. cerevisiae deletion strains, locus YLR113W, strain HOG1, stronger effect = lower value 1.01 | S. cerevisiae deletion strains, locus YLR221C, strain rsa3, stronger effect = lower value 0.994 | S. cerevisiae deletion strains, locus YLR258W, strain gsy2, stronger effect = lower value 1.02 | S. cerevisiae deletion strains, locus YLR262C, strain YPT6 (second series), stronger effect = lower value 0.978 | S. cerevisiae deletion strains, locus YLR262C, strain YPT6, stronger effect = lower value 1.02 | S. cerevisiae deletion strains, locus YLR268W, strain sec22, stronger effect = lower value 1.01 | S. cerevisiae deletion strains, locus YLR320W, strain mms22, stronger effect = lower value 1.01 | S. cerevisiae deletion strains, locus YLR330W, strain CHS5, stronger effect = lower value 1.01 | S. cerevisiae deletion strains, locus YLR342W, strain FKS1 (second series), stronger effect = lower value 1.04 | S. cerevisiae deletion strains, locus YLR342W, strain FKS1, stronger effect = lower value 1.01 | S. cerevisiae deletion strains, locus YLR357W, strain rsc2, stronger effect = lower value 0.99 | S. cerevisiae deletion strains, locus YLR370C, strain arc18, stronger effect = lower value 1.01 | S. cerevisiae deletion strains, locus YLR371W, strain rom2, stronger effect = lower value 1.01 | S. cerevisiae deletion strains, locus YLR384C, strain iki3, stronger effect = lower value 0.994 | S. cerevisiae deletion strains, locus YLR418C, strain cdc73, stronger effect = lower value 1 | S. cerevisiae deletion strains, locus YML016C, strain PPZ1, stronger effect = lower value 1.01 | S. cerevisiae deletion strains, locus YML032C, strain rad52, stronger effect = lower value 1.02 | S. cerevisiae deletion strains, locus YML120C, strain ndi1, stronger effect = lower value 0.996 | S. cerevisiae deletion strains, locus YML124C, strain tub3, stronger effect = lower value 1 | S. cerevisiae deletion strains, locus YMR058W, strain fet3, stronger effect = lower value 0.994 | S. cerevisiae deletion strains, locus YMR078C, strain ctf18, stronger effect = lower value 1 | S. cerevisiae deletion strains, locus YMR125W, strain sto1, stronger effect = lower value 0.996 | S. cerevisiae deletion strains, locus YMR129W, stronger effect = lower value 0.988 | S. cerevisiae deletion strains, locus YMR205C, strain PFK2, stronger effect = lower value 1.02 | S. cerevisiae deletion strains, locus YMR223W, strain ubp8, stronger effect = lower value 1.04 | S. cerevisiae deletion strains, locus YMR231W, strain pep5, stronger effect = lower value 0.988 | S. cerevisiae deletion strains, locus YMR263W, strain SAP30, stronger effect = lower value 1.04 | S. cerevisiae deletion strains, locus YMR307W, strain GAS1, stronger effect = lower value 0.987 | S. cerevisiae deletion strains, locus YNL067W, strain RPL9B, stronger effect = lower value 1.01 | S. cerevisiae deletion strains, locus YNL071W, strain lat1, stronger effect = lower value 1.01 | S. cerevisiae deletion strains, locus YNL128W, strain TEP1, stronger effect = lower value 1.01 | S. cerevisiae deletion strains, locus YNL153C, strain GIM3, stronger effect = lower value 1.03 | S. cerevisiae deletion strains, locus YNL183C, strain NPR1, stronger effect = lower value 0.946 | S. cerevisiae deletion strains, locus YNL209W, strain ssb2, stronger effect = lower value 0.998 | S. cerevisiae deletion strains, locus YNL233W, strain BNI4, stronger effect = lower value 1.02 | S. cerevisiae deletion strains, locus YNL248C, strain rpa49, stronger effect = lower value 0.996 | S. cerevisiae deletion strains, locus YNL250W, strain rad50, stronger effect = lower value 1 | S. cerevisiae deletion strains, locus YNL271C, strain bni1, stronger effect = lower value 0.998 | S. cerevisiae deletion strains, locus YNL298W, strain CLA4, stronger effect = lower value 1.02 | S. cerevisiae deletion strains, locus YNL307C, strain MCK1, stronger effect = lower value 1.01 | S. cerevisiae deletion strains, locus YNL322C, strain KRE1 (second series), stronger effect = lower value 0.99 | S. cerevisiae deletion strains, locus YNL322C, strain KRE1, stronger effect = lower value 1.01 | S. cerevisiae deletion strains, locus YNR049C, strain mso1, stronger effect = lower value 0.996 | S. cerevisiae deletion strains, locus YNR052C, strain pop2, stronger effect = lower value 1.02 | S. cerevisiae deletion strains, locus YOL006C, strain TOP1, stronger effect = lower value 1 | S. cerevisiae deletion strains, locus YOL012C, strain htz1 0.841 | S. cerevisiae deletion strains, locus YOL147C, strain pex11, stronger effect = lower value 0.997 | S. cerevisiae deletion strains, locus YOR001W, strain rrp6, stronger effect = lower value 0.998 | S. cerevisiae deletion strains, locus YOR061W, strain CKA2, stronger effect = lower value 1.01 | S. cerevisiae deletion strains, locus YOR069W, strain VPS5, stronger effect = lower value 1 | S. cerevisiae deletion strains, locus YOR070C, strain gyp1, stronger effect = lower value 0.995 | S. cerevisiae deletion strains, locus YOR080W, strain dia2, stronger effect = lower value 1 | S. cerevisiae deletion strains, locus YOR083W, strain WHI5, stronger effect = lower value 0.993 | S. cerevisiae deletion strains, locus YOR106W, strain vam3, stronger effect = lower value 0.999 | S. cerevisiae deletion strains, locus YOR136W, strain idh2, stronger effect = lower value 1 | S. cerevisiae deletion strains, locus YOR144C, strain elg1, stronger effect = lower value 0.99 | S. cerevisiae deletion strains, locus YOR184W, strain ser1, stronger effect = lower value 1.02 | S. cerevisiae deletion strains, locus YOR231W, strain MKK1, stronger effect = lower value 1 | S. cerevisiae deletion strains, locus YOR265W, strain rbl2, stronger effect = lower value 0.993 | S. cerevisiae deletion strains, locus YOR270C, strain vph1, stronger effect = lower value 1.08 | S. cerevisiae deletion strains, locus YOR290C, strain snf2, stronger effect = lower value 0.973 | S. cerevisiae deletion strains, locus YOR316C, strain cot1, stronger effect = lower value 0.994 | S. cerevisiae deletion strains, locus YPL051W, strain arl3, stronger effect = lower value 0.99 | S. cerevisiae deletion strains, locus YPL055C, strain LGE1, stronger effect = lower value 1.03 | S. cerevisiae deletion strains, locus YPL078C, strain atp4, stronger effect = lower value 0.994 | S. cerevisiae deletion strains, locus YPL106C, strain sse1, stronger effect = lower value 0.981 | S. cerevisiae deletion strains, locus YPL240C, strain hsp82, stronger effect = lower value 1.01 | S. cerevisiae deletion strains, locus YPL241C, strain CIN2, stronger effect = lower value 1.01 | S. cerevisiae deletion strains, locus YPL256C, strain CLN2, stronger effect = lower value 0.967 | S. cerevisiae deletion strains, locus YPR119W, strain clb2, stronger effect = lower value 1 | S. cerevisiae deletion strains, locus YPR141C, strain kar3, stronger effect = lower value 1 | S. cerevisiae deletion strains, locus YPR163C, strain tif3, stronger effect = lower value 1 | S. cerevisiae deletion strains, locus YPR167C, strain met16, stronger effect = lower value 1 | S. cerevisiae deletion strains, strain wtn01, stronger effect = lower value 1 | S. cerevisiae strains, strain wild type, stronger effect = lower value 1.02
